# Test results taken from PubChem BioAssay AID862 (The Scripps Research Institute Molecular Screening Center, 2007).
# The whole screen tested about 190,000 compounds, of which about 1,700 (0.89%) were called active. Only a selection was taken, and actives are over-represented in it overall. A number with no mark means an inactive call.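 How the source made its calls: active means inhibition above the mean inhibition across all screened compounds plus 3 SD (cut at about 44% in these data); inactive means the rest.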
# Test: blockers of STAT3 transcriptional signaling – U3A cells, luciferase, luminescence, MLSCN library, primary screen (AID 862);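 further: 0% = DMSO only wells and 100% = 100 µM nifuroxazide control wells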
# Details: IL-6 STAT3-luciferase reporter, at 5.5 µM, active compounds read high, host cell line lacks STAT1
row,Compound,inhibition
1,CCSc1nnc(NC(=O)c2ccc(C)cc2)s1,60.6% (active)
2,CC(C)Cn1c(N)c(C(=O)COC(=O)CN2C(=O)C3CC=CCC3C2=O)c(=O)n(C)c1=O (stereo unspecified),30.1%
3,Cc1cc(F)ccc1S(=O)(=O)Nc1ncnc2scc(-c3ccc(F)cc3)c12,-1.8%
4,COC(=O)c1sc(NC(=O)c2ccc(OC)cc2OC)nc1C,86% (active)
5,CC(=O)Nc1ccc(NC(=O)COc2ccc(S(=O)(=O)NC(C)c3ccccc3)cc2)cc1 (stereo unspecified),16.1%
6,Nc1ccc(Nc2ccccc2)cc1,18.1%
7,Cc1cc(C(=O)COc2ccccc2[N+](=O)[O-])c(C)n1-c1cccc(S(=O)(=O)N2CCOCC2)c1,-4.1%
8,Cc1ccccc1NC(=O)CN1C(=O)N/C(=C\c2cccn2-c2cccc(C(=O)O)c2)C1=O,6%
9,O=[N+]([O-])c1cc(S(=O)(=O)N2CCCC2)ccc1NN=C1CCCC1,8.3%
10,Cc1cccc(-n2c(Cc3cc(=O)[nH]c(=O)[nH]3)nnc2SCC(=O)Nc2cccc(C(F)(F)F)c2)c1,2%
11,O=C1CCCc2c1nc(-c1cccc(Cl)c1)n2O,-13.1%
12,CCN(/N=C/c1ccc(N(C)C)cc1)c1nc2ccccc2[nH]1,1.9%
13,COC(=O)c1nc2ccccc2s1,-7.8%
14,OCCCC1CCCCN1Cc1nc(Cc2ccccc2Cl)no1 (stereo unspecified),4.3%
15,Cc1ccsc1C(=O)OCC(=O)c1cc2ccccc2o1,13.5%
16,CCc1ccc(CN(C)Cc2nc(Cc3ccccc3)no2)nc1,-2.9%
17,CC(C)(C)c1ccc(Oc2ccc(N)cc2)cc1,76.2% (active)
18,Cc1ccc(F)cc1NC(=O)Cc1nn(C)c(=O)c2ccccc12,56.3% (active)
19,Cc1cc(CNC(=O)c2cccc([N+](=O)[O-])c2)c2ccccc2n1,12.3%
20,N=c1n(CCc2ccccc2)c2ccccc2n1Cc1ccccc1F,0.2%
21,Cc1ccc(-c2cn(S(=O)(=O)c3cccc([N+](=O)[O-])c3)nc2N)cc1,12.3%
22,Cc1ccc(-n2nc3cc(C)c(NC(=O)c4cccnc4)cc3n2)cc1,11.8%
23,COC(=O)NC1(C(F)(F)F)NC(=O)N(C2CCCCC2)C1=O (stereo unspecified),7.4%
24,c1ccc(Nc2nc(N3CCOCC3)c3ccccc3n2)cc1,22%
25,O=C(Nc1nc2ccc([N+](=O)[O-])cc2s1)c1ccc(S(=O)(=O)N2CCCc3ccccc32)cc1,21.1%
26,Cc1nc(CNS(=O)(=O)c2cccnc2)cs1,5.7%

row,Compound,inhibition
1,Cc1ccnc(NC(=O)C(C)N2C(=O)c3ccccc3C2=O)c1 (stereo unspecified),1.4%
2,O=S(=O)(Nc1ccccn1)c1ccc(Oc2ccccc2)cc1,-1.5%
3,CC(C)c1nc(-c2ccccn2)no1,-0.3%
4,Cc1ccc(S(=O)(=O)Nc2ccc3ncccc3c2)cc1,49.6% (active)
5,Clc1ccc2nc(CSc3ccccc3)cn2c1,62.7% (active)
6,Cc1cc2nc(-c3ccc(NC(=O)c4cccnc4)cc3)oc2cc1C,7.8%
7,O=C(c1cc(-c2cccs2)on1)N1CCCCC1,24.7%
8,c1ccc(-c2cc(N3CCCCC3)c3ccccc3n2)cc1,9.3%
9,Nc1ccc(Oc2ccc(Cl)cc2)cc1,-0.6%
10,CCCOC(=O)c1[nH]c2c(c1C)C(=O)CC(c1cccs1)C2 (stereo unspecified),3.8%
11,O=C(NC1(C(F)(F)F)NC(=O)N(C2CCCCC2)C1=O)c1ccco1 (stereo unspecified),12.1%
12,COc1cccc2sc(NNC(=O)c3nc4ccccc4s3)nc12,-23.2%
13,COc1ccc(C2=NOC3(CC(=O)N(c4ccc(C)cc4)C3=O)C2)cc1 (stereo unspecified),0%
14,COc1ccc(NS(=O)(=O)c2ccc(NC(=O)c3ccc(N(C)S(C)(=O)=O)cc3)cc2)cc1,60.1% (active)
15,Cc1cccc(C(=O)N2CCCN(C(=O)c3cccc(C)c3)CC2)c1,3.3%
16,Cc1cc(N/C=C\C(=O)c2ccc(Cl)c(Cl)c2)no1,-7.8%
17,COCCn1c(C)cc(C2=NNC(=Nc3ccc(F)cc3)SC2)c1C,-33.4%
18,O=C(NCCOc1ccccc1)c1ccccc1,20.1%
19,Cc1cc(C)c2[nH]c(=O)c(CN(Cc3ccccc3)C(=S)NCCCN(C)C)cc2c1,-4.1%
20,Oc1c(Cl)cc(Cl)c(Cl)c1Cc1c(O)c(Cl)cc(Cl)c1Cl,43.6% (active)
21,COc1ccc(-c2nc(-c3ccccc3)no2)c(OC)c1,102% (active)
22,Cc1cccc(N(CC(=O)Nc2ccc(-c3nc4ccc(C)cc4s3)cc2)S(C)(=O)=O)c1,28%
23,CC(C)Oc1ccc(CCc2nnc(SCC(=O)O)n2-c2ccccc2)cc1,13.3%
24,CCN(CCCNC(=O)CSc1cc(=O)n(C)c2cc(Cl)ccc12)Cc1ccccc1,5.2%
25,CC(=O)N1CCc2cc(Br)cc(S(=O)(=O)CCC(=O)Nc3c(C)n(C)n(-c4ccccc4)c3=O)c21,-1.8%
26,Cc1cccc(NC(=O)c2cc([N+](=O)[O-])ccc2N2CCN(C)CC2)c1,6.2%

row,Compound,inhibition
1,CCCNC(=O)c1c(N)n(-c2ccc(S(N)(=O)=O)cc2)c2nc3ccccc3nc12,21.5%
2,COc1ccc(C(=O)Nc2ccccc2C(=O)N/N=C/c2ccc(O)c(OC)c2)cc1,106% (active)
3,COc1ccccc1CNC(=O)c1ccc(SC)cc1OC,11.4%
4,Cc1ccc(Nc2nnc(SCc3ccccc3)s2)cc1,-15.7%
5,Cc1cccc(NC(=S)NC23CN4CN(CN(C4)C2)C3)c1,4.5%
6,COc1ccc(C(=O)Nc2ccc(S(=O)(=O)NC(C)C)cc2)cc1,-0.4%
7,O=C(/C=C/c1ccccc1[N+](=O)[O-])OC1CCCCC1=O (stereo unspecified),4.5%
8,CCN1/C(=C\c2ccc3ccccc3[n+]2CC)Sc2cc(C)ccc21,84.8% (active)
9,Cc1ccc2nc(-c3ccc(NC(=O)c4cccnc4)cc3)oc2c1,67.9% (active)
10,Cc1nc(CNS(=O)(=O)c2ccc(Oc3ccccc3)cc2)cs1,54% (active)
11,Fc1cccc2ncnc(OCc3ccccc3)c12,4.2%
12,COc1ccc(-c2nn(C)c(=O)c3ccccc23)cc1NC(=O)COc1ccccc1,38.1%
13,O=C(COC(=O)CCc1ccc(S(=O)(=O)N2CCOCC2)cc1)Nc1cccc(Cl)c1,-7.6%
14,CCN1CCCC1CNc1ncnc2c1[nH]c1ccc(F)cc12 (stereo unspecified),-30.1%
15,O=C(Nc1cccnc1)c1noc2c1CCCCC2,43.9% (active)
16,CC(=O)c1c(C)[nH]c(C(=O)Nc2cc(S(=O)(=O)N(C)C)ccc2C)c1C,13.2%
17,CCC(=O)/C=C1\Sc2ccccc2N1CC,20.7%
18,Fc1ccc2[nH]c3c(N4CCSCC4)ncnc3c2c1,22.8%
19,CCc1c(C)nc2c(OC)cccc2c1Cl,3.4%
20,CCS(=O)(=O)Nc1ccc(C2=NN(C(C)=O)C(c3cccs3)C2)cc1 (stereo unspecified),6.9%
21,COc1ccc(C)cc1NC(=O)NCc1ccccn1,15%
22,Cc1cc(C(=O)Cn2cnc3cc([N+](=O)[O-])ccc3c2=O)c(C)n1CC1CCCO1 (stereo unspecified),8.2%
23,O=C(Nc1nc2ccccc2s1)c1ccc2c(c1)OCO2,61.3% (active)
24,Cc1ccc(C2CCN(C(=S)Nc3cccc(Cl)c3)C2)cc1 (stereo unspecified),0.7%
25,O=C(N/N=C/C=C/c1ccco1)c1cccs1,-6.8%
26,O=C(COC(=O)c1ccc(O)cc1)Nc1nccs1,-5.6%

row,Compound,inhibition
1,CCCc1ccc(-c2csc(NC(=O)Cc3cccs3)n2)cc1,43.7% (active)
2,O=C(CP(=O)(c1ccccc1)c1ccccc1)N1CCOCC1,6.3%
3,CC(C)CC(=O)N/C(N)=N/c1nc2ccccc2s1,47% (active)
4,Fc1cccc(CSc2nnc3ccc(-c4ccncc4)nn23)c1,9.1%
5,Cc1cc(=O)[nH]c(N/N=C/c2c(C)nn(-c3ccccc3Cl)c2Cl)n1,7.1%
6,COc1ccccc1C1SCCN1C(=O)c1ccc([N+](=O)[O-])cc1 (stereo unspecified),-1.1%
7,[O-][n+]1c2c(nn1-c1ccc(Cl)c(Cl)c1)-c1nonc1CC2,5.8%
8,COc1ccc(C2=Nc3cc(C)ccc3OC2)cc1,66.7% (active)
9,CCn1c(NC(=O)c2nn(C)cc2Br)nc2ccccc21,5.2%
10,Cc1ccc(Nc2ccccc2N)cc1,69.5% (active)
11,CC(C)CNC(=O)C(=O)NCc1ccccc1,-0.6%
12,O=C(CC(=O)Nc1ccc(Cl)c(Cl)c1)N/N=C/c1ccc(O)cc1,-5%
13,Cc1ccc(S(=O)(=O)N(C)C)cc1NC(=O)COC(=O)c1c(C)noc1C,6.4%
14,Cc1csc(=NC(=O)c2ccccc2)n1CCO,0.5%
15,COc1ccc(Nc2nc(-c3ccccc3)cs2)cc1,-10.2%
16,O=C(Nc1ccccc1F)c1ccc(Cn2cc(Br)cn2)cc1,14.9%
17,CCOc1ccc(-c2nnc(-c3ccco3)o2)cc1,77.6% (active)
18,COc1ccc(CCNC(=O)Cn2c(=O)n(CC3CCCO3)c(=O)c3ccccc32)cc1OC (stereo unspecified),10.4%
19,O=C(c1ccccc1)c1ccc(OCC(O)CN2CCCC2)cc1 (stereo unspecified),-2.9%
20,COc1cc(NC(=O)CN(C)S(=O)(=O)c2ccc3nc(C)sc3c2)cc(OC)c1,0.9%
21,CN1CCN(c2ccc(NC(=O)c3ccc4c(c3)OCCO4)cc2Cl)CC1,-19.1%
22,CNC(=O)CN1C(=O)c2ccccc2S1(=O)=O,10.2%
23,Cc1ccc(OCCCn2c(=O)oc3ccccc32)cc1,16.3%
